Bioassay records deposited in PubChem by National Center for Advancing Translational Sciences (NCATS).
Glioma ERSR ind: qHTS for Inducers of the Endoplasmic Reticulum Stress Response (ERSR) in Human Glioma: qHTS; Potency, µM, most hits filed as activators; 420,000 compounds, 0.02% hits; AID 602332, 2012; U87-MG GRP78 promoter luciferase reporter, 16 h; note: series mostly up to about 76 µM; nearly all actives have a fitted effect of over 35% in size
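Stably transfected U87-MG glioma cells carrying a GRP78-based luciferase sensor; 16 h compound incubation. Luminescence end-point read 10 min after Bright-Glo addition at room temperature.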
RGS4 inh: Inhibitors of Regulator of G Protein Signaling (RGS) 4: qHTS; Regulator of G-protein signaling 4 (Homo sapiens), P49798; Transcreener GDP fluorescence polarization, RGS4-accelerated GTP hydrolysis; Potency, µM (highest dose often 114 µM), usual class: inhibitors; 390,000 compounds, 0.039% hits; note: nearly all actives have a fitted effect of over 75% in size
Target sequence (P49798 whole entry, looked up): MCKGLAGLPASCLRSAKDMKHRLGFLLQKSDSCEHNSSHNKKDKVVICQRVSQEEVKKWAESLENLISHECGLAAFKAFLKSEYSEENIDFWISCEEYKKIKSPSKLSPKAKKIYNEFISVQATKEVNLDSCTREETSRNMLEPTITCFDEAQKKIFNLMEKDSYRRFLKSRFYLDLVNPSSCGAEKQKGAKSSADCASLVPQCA
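MLSMR compounds (23 nl, pin-transferred) preincubated 10 min at room temperature with a 500nM (2x) first reagent, then RGS4 at 900nM (2x) plus Transcreener GDP mix added; fluorescence polarization (620/688 nm) read before and after 90 min at 30 °C.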
TSHR antagonist: Antagonists of the Thyroid Stimulating Hormone Receptor: HTS campaign; Thyrotropin receptor (Homo sapiens), P16473; 330,000 compounds, 0.2% hits; activity change, negative = inhibition, % at 11.5 µM; TSHR-expressing cells, TSH-stimulated cAMP HTRF, 2 h; stronger effect = lower value;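 active = activity change below a set negative limit, meaning inhibition stronger than a set level, cut at about -70% in these data; inconclusive = activity change between two set negative limits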
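Competitive HTRF cAMP read-out (cryptate anti-cAMP antibody, cAMP-d2; 30 min, room temperature) in freshly harvested TSHR cells. Compounds added before TSH at EC80 (4nM final), followed by 2 hours' incubation at 37 deg C.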
Akt phos inh: HTS Assay for Inhibitors of Akt Phophorylation: Primary Screen | 360,000 compounds, 0.32% hits | Neuro2A IGF-stimulated pAkt S473 HTRF, 20 min; stronger effect = lower value | AID 651550, 2012 | activity change, % for hits at 50 µM; in the data active = activity change below about -80%; inconclusive = mostly about -51% to -80%
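Single-point screen (50 µM final compound) in Neuro2A cells stimulated 20 min with 6 nM IGF at 37 deg C. After lysis, Ser473-phosphorylated Akt read by HTRF (ex 330 nm, em 615/665 nm) as the 665/615 ratio.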
TCR activator: Activators of T cell receptors: qHTS campaign | primary human leukocytes, anti-CD3, IL-2 HTRF, 48 h | Potency, µM (series often up to 9.22 µM), hits mostly activators | 330,000 tested, under 10 active
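Activity was scored as IL-2 release from primary human leukocytes given only a TCR signal (a-CD3 beads) plus compound for 48 hr. Detection used a two-antibody HTRF format read at 665nm.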
LDHA inh: qHTS assay for inhibitors of human lactate dehydrogenase; L-lactate dehydrogenase A chain (Homo sapiens), P00338; purified LDHA, NADH/diaphorase-resazurin fluorescence; stronger effect = lower value; activity change, % (values are at about 110 or 230 µM); 480,000 compounds, 0.15% hits; in the data active = activity change below about -30%; inconclusive = mostly about -25% to -30%
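Human LDH5 at 2 nM final in Tris HCl pH 7.4 with 0.06 mM NADH and 0.2 mM pyruvate, reacted 5 minutes at room temperature. Remaining NADH coupled via diaphorase/resazurin; resorufin fluorescence read at 0 and 20 minutes, normalized to enzyme-free and DMSO wells.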
Hits are given with their value; - = inactive; ? = inconclusive; . = not tested or not shown; ! = a repeat was not active; [ ] = dose if it differs, or a comment. This is a sample that favours compounds with a hit; in the whole collection about 0.55% have one here. Unless noted, calls come from the whole dose curve; as a rule, active = well fitted curve in the direction sought with a large enough effect; inconclusive = small, poorly fitted or top-dose-only effect, or another doubt; inactive = no such curve, though single readings can be large; an effect the other way counts as inactive or inconclusive.

SMILES	Glioma ERSR ind	RGS4 inh	TSHR antagonist	Akt phos inh	TCR activator	LDHA inh
CCOCCCNC(=O)c1cccs1	-	-	-	-115.8%	-	-
CCCCC(=O)Nc1sc2c(c1-c1nc3ccccc3s1)CCN(C(C)C)C2	.	.	.	.	.	-
COc1cc(-c2nc3ccccc3s2)cc(OC)c1OC	.	.	.	.	.	-
O=C(C1=C(O)C(=O)N(CCc2ccccc2)C1c1ccncc1)c1ccco1 (stereo not given)	.	.	.	.	.	-
CCS(=O)(=O)N1CCCC(C(=O)NC2CCCC2)C1 (stereo not given)	-	-	-	-	-	-
CCOc1ccccc1CN1CCN(S(=O)(=O)CC)CC1	-	-	-	-	-	?
CS(=O)(=O)N(Cc1ccc(Cl)cc1)c1ccc(C(=O)N2CCN(c3ccccc3)CC2)cc1	-	-	-	-	-	-
Cc1cc(NCCCn2ccnc2)n2ncc(-c3ccccc3)c2n1	-	-	-	-90%	-	-
COCCNC(=O)C1CCN(S(=O)(=O)N2CCC3(CC2)OCCO3)CC1	-	-	-	-82%	-	-
C=CCNC(=O)c1ccccc1NC(=O)c1cccc(C#N)c1	.	.	.	.	.	-
COc1ccc2c(c1)c(C(C(=O)O)N1CCN(CCC#N)CC1)cn2CC(=O)O (stereo not given)	.	.	.	.	.	-
Cc1cccc(NC(=S)NCCc2ccccc2)c1C	-	-	-	-	-	-
Cc1ccc(NC(=O)C(c2ccc(Cl)cc2)C(C)C)cc1F (stereo not given)	.	.	.	.	.	-
Cc1ccc(OCCn2cc(C#N)c3ccccc32)cc1	-	-	-	-106%	-	-
Cc1ccc(C(=O)/C=C/c2cccc(C#N)c2)o1	.	.	.	.	.	-
Brc1cccc(/C=N/Nc2ccc3ccccc3c2)c1	.	.	.	.	.	-
O=C(O)c1cc(O)ccc1O	-	-	.	-	-	-
COCC(=O)N1CCN(c2oc(-c3ccccc3C)nc2S(=O)(=O)c2ccc(C)cc2)CC1	.	.	.	.	.	-
CCC(CC)NC(=O)COC(=O)c1cc(-c2ccc(C)o2)nc2ccccc12	.	.	.	.	.	-
COc1ccc(NC2=NCCC(=O)N2Cc2cccs2)cc1	-	-	-	-111%	-	-
N#Cc1cc2ccccc2nc1N1CCCCC1	.	.	.	.	.	-
Cc1nccn1CC(O)Cn1c2ccccc2c2ccccc21 (stereo not given)	-	-	-	-101%	-	-
O=C1NC(=O)c2cc(Nc3ccc(F)cc3)c(Nc3ccc(F)cc3)cc21	-	.	.	.	.	.
Cc1csc(SCC(=O)Nc2nc3ccccc3s2)n1	-	-	-	-115%	-	-
CCOC(=O)c1sc(Nc2ccccc2)nc1C(F)(F)F	.	.	.	.	.	-
SMILES	Glioma ERSR ind	RGS4 inh	TSHR antagonist	Akt phos inh	TCR activator	LDHA inh
CCc1ccc(NC(=O)C(=O)NCC2CCCO2)cc1 (stereo not given)	-	-	-	-	-	-
O=C(Nc1cccc2ccccc12)c1ccc(F)cc1	-	-	-	-	-	-
CCC(=O)N1CCN(c2ccc(Cl)cc2NC(=O)Cc2ccc(Cl)cc2)CC1	-	-	-	-84.7%	.	-
CC(C)c1nnc(NC(=O)c2nc(S(=O)(=O)Cc3ccc(F)cc3)ncc2Cl)s1	-	-	-75	-	-	-
COC(=O)c1ccc(NC(=O)CNCc2ccncc2)cc1	-	-	-	-	-	-30
O=c1oc(C2(O)CCCCC2)cc2ccc(/C=C/c3ccc(F)cc3)cc12	-	-	-79	-	-	-
COc1ccccc1C(=O)NCCC(=O)Nc1ccncc1	-	-	-	-	-	-
Cc1cc(/C=C/C(=O)c2cccs2)cc(C)c1O	.	.	.	.	.	-
CCOC(=O)Cn1cnc2c(cnn2-c2ccc(C)c(C)c2)c1=O	-	-	.	.	.	-
CC(N)=Nc1ccc([N+](=O)[O-])cc1	-	-	-	-	-	-
S=C(Nc1ccccc1)Nc1nccs1	?	11µM!	-	-	-	-
Cc1cc(N2CCOCC2)nc(SCc2ccc(Cl)cc2Cl)n1	-	-	-	-110%	-	-
CCC(=O)Nc1ccccc1C(=O)OCC(=O)c1cccc2ccccc12	-	-	-	-118%	-	-
CCOC(=O)C[n+]1c(C)ccc2c1CCC2	-	-	-	-109%	-	-
CCCC(=O)Nc1ccc2oc(-c3cccc(Cl)c3)nc2c1	.	.	.	.	.	-
CC(C)C[C@@H](N)C(=O)O	-	38µM	.	.	.	.
Cc1c2c(nc3ccccc13)CCc1ccccc1-2	.	.	.	.	.	-
CCCCCCn1c(C)nc2c(c1=O)c1nc3ccccc3nc1n2/N=C/c1ccco1	-	-	-	-108.1%	-	-
CCC(C)(C)C1CCc2c(sc(N)c2C#N)C1 (stereo not given)	.	.	.	.	.	-
O=[N+]([O-])c1c(Nc2ccc(O)cc2)cc(Cl)c2nonc12	-	?	-102	-	-	-
CN(C)CCN1C(=O)C(O)=C(C(=O)c2ccco2)C1c1ccccc1F (stereo not given)	-	-	-	-121%	-	-
NC(=S)N/N=C1\C2C3C(Br)C4C5CC(C1C53)C24 (stereo not given)	.	.	.	.	.	-
CCS(=O)(=O)N1CCN(Cc2ccccc2OC)CC1	-	-	-	-	-	-31
COc1ccc(C2Nc3c(C)cc(C)cc3-c3cc(C)nn32)cc1O (stereo not given)	.	.	.	.	.	-
COc1ccc(NC(=O)CN(C)CC(=O)Nc2ccccc2SC)cc1	-	-	-	-	-	-35
SMILES	Glioma ERSR ind	RGS4 inh	TSHR antagonist	Akt phos inh	TCR activator	LDHA inh
CCOC(=O)c1ccc(NC(=O)C(=O)NCC2CCCO2)cc1 (stereo not given)	-	-	-	-108%	-	-
CCOC(=O)c1ccccc1NC(=O)c1c(O)c2ccccc2n(CC)c1=O	-	-	-	-	-	-
O=C(Nc1cc([N+](=O)[O-])ccc1O)c1ccc2c(c1)C(=O)N(Cc1ccco1)C2=O	-	?	-	-	-	-55.5
O=C(c1ccc2snnc2c1)N1CCSCC1	-	-	-	-108%	-	-
COc1cccc(CN2CCN(Cc3cc(OC)c(OC)c(OC)c3)CC2)c1OC	-	-	-	-	-	-35
CN(/C=C/C(=O)/C=C/N(C)c1ccccc1)c1ccccc1	.	.	.	.	.	-
COc1ccccc1NC(=O)CN1CCCCC1	-	-	-	-	-	-
Cc1cccc(CS(=O)(=O)c2ncc(Cl)c(C(=O)Nc3nnc(C(C)C)s3)n2)c1	-	?	-74	-	-	-
Cc1ccc(CS(=O)(=O)c2ncc(Cl)c(C(=O)Nc3nnc(C(C)C)s3)n2)cc1	-	?	?	-	-	-
CSc1nccn1CC(=O)Nc1ccc(F)cc1	-	-	-	-114%	-	-
